Screens (PubChem BioAssay)
ALR H2O2 inh = inhibitors of human sulfhydryl oxidase ALR | purified ALR, DTT oxidation, H2O2 HRP-luminol luminescence | inhibition, % (no concentration beside the values) | 290,000 compounds, 3.8% hits | P55789;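 active means mean replicate inhibition above about 79%, with every replicate also reaching it, limit read from the data; inconclusive means only one of the two criteria met; inactive means mean below limit and not every replicate reaching it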
NPR2 activator = GC-B (human) receptor activation. P20594. HEK293-GC-B cells, CNP EC30, cGMP TR-FRET; 0% at EC30 CNP, 100% saturating CNP. activation, % at 10 µM. 370,000 compounds, 0.11% hits. AID 1920062;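 active means activation at 10 µM reaching about 35% in either raw or pattern-adjusted values, limit read from the data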
HDAC3 inhib = inhibitors of human histone deacetylase 3; recombinant HDAC3, fluorogenic peptide/trypsin coupled, fluorescence; inhibition, % at 8.3 µM; 320,000 compounds, 0.15% hits; AID 2718; in the data active means inhibition above about 26%, passing the limit was not always enough; inconclusive means no clear call, values can overlap the other calls
NPR1 activator = GC-A (human) enzyme activation; P16066; HEK293 GC-A cells, cGMP TR-FRET, EC30 ANP; 0% at EC30 ANP, 100% saturating ANP; activation, % at 10 µM; 370,000 compounds, 0.14% hits; AID 1671463; in the data active means activation above about 40%
Target sequence (P16066 whole entry, looked up): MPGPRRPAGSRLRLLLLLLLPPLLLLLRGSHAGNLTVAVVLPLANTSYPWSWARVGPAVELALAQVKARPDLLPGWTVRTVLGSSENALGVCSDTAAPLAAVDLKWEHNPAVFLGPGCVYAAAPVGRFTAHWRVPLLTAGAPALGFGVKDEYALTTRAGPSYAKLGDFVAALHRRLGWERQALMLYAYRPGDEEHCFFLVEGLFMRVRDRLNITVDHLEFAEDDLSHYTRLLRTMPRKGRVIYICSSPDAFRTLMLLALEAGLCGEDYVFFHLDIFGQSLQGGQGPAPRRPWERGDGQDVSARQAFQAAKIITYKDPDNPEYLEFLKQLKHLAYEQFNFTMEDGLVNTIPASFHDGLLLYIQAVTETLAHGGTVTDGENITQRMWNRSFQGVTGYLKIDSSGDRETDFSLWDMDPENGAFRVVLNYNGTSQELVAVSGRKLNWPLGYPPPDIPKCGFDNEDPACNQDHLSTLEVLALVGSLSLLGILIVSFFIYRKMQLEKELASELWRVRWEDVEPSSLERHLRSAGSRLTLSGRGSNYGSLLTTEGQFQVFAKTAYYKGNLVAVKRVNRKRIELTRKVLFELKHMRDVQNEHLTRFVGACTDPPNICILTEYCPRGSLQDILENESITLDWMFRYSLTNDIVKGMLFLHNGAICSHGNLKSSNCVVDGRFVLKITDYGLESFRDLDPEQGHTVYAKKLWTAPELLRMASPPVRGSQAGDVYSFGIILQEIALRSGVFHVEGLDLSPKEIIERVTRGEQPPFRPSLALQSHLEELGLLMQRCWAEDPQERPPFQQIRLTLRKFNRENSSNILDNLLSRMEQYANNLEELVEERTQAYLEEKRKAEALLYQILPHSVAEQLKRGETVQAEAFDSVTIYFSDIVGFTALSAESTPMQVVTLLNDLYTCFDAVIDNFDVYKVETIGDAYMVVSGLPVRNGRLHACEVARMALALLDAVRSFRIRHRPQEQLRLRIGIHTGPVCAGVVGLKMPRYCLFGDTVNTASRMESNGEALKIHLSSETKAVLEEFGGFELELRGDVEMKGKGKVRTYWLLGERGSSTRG
The depositor's hits bear a star; u = inconclusive; x = not tested or not shown. The sample as a whole holds a higher share of hits than the screen did.

SMILES	ALR H2O2 inh	NPR2 activator	HDAC3 inhib	NPR1 activator
CC(C)(C)OC(=O)[C@H](Cc1ccccc1)NC(=O)c1ncn2c1c(=O)[nH]c1ccc(Br)cc12	x	39*	x	19
Cc1cccc(N/N=C/c2ccncc2)c1	99*	0	3	-4
Cc1c(O)nc(SCC(=O)Nc2cccc(C(F)(F)F)c2)n(-c2ccccc2)c1=O	99*	-3	8	-2
CCCCCNC(=O)C(c1ccnc2ccccc12)n1c(=O)c(-c2cc3ccccc3[nH]2)nc2ccccc21 (centres undefined)	x	0	x	0
CCOc1cc(/C=N/Nc2nc(Nc3ccccc3)nc(N3CCCCC3)n2)ccc1OCC(=O)O	97*	8	6	-5
S=c1nc(-c2ccccc2Br)[nH][nH]1	99*	1	-2	3
COc1ccc(/C=N/NC(=O)CCc2n[nH]c(=O)[nH]c2=O)cc1OC	x	1	-4	-2
C=CCN(C(=O)c1csnn1)C(C(=O)NC1CCCC1)c1ccc(Cl)cc1 (centres undefined)	-2	-8	-4	-23
CC(C)[C@H](NC(=O)[C@H](CCCN=C(N)N)NC(=O)NC(Cc1ccccc1)C(=O)O)C(=O)NC(C=O)CCCN=C(N)N (some centres undefined)	3	-4	84*	-28
Cc1cccc(N=Nc2cnc(N)s2)c1	99*	-8	-7	11
Nc1c(Cl)ncnc1NCCc1ccc(O)cc1	90*	6	3	6
Cc1nn(CC(=O)NC2(C#N)CCCCC2)c(C)c1[N+](=O)[O-]	5	7	0	4
O=C(NCc1ccc2c(c1)OCO2)c1cccc(C(=O)NCc2ccc3c(c2)OCO3)c1	-19	8	-6	2
CCSc1nc2c(c(-c3ccc(C)o3)c1C#N)CCCC2	83*	2	5	1
CCc1c(O)nc(SCC(=O)Nc2nc3ccccc3s2)n(-c2ccc(C)cc2)c1=O	98*	1	12	0
Cc1noc(C)c1S(=O)(=O)N(C)C[C@@H]1OCc2cn(nn2)CCCC(=O)N([C@@H](C)CO)C[C@H]1C	x	-1	x	2
COCCNC(=O)CN(C(=O)CCC(=O)Nc1nccs1)c1ccc2c(c1)OCO2	-7	1	4	3
Nc1sc(Cc2ccccc2)cc1C(=O)c1c(-c2ccccc2)[nH]c2ccccc12	x	-1	x	60*
Cn1c(SCC(=O)Nc2ccc(F)cc2)nc2c(c1=O)SCC2	40	5	x	-1
COc1ccccc1OCCNC(=O)c1ccccc1OCc1c(C)noc1C	-9	-3	-1	-6
O=C1c2cccc3cccc(c23)C(=O)N1CCCc1n[nH]c(=S)n1-c1ccccc1	92*	-3	0	-3
Cc1ccn2cc(-c3cccc(NC(=O)CCC(=O)O)c3)nc2c1	98*	3	-23	2
COc1ccccc1N=NNc1ccccc1OC	x	-1	x	-2
N#Cc1c(N)c(C(=O)c2ccccc2)n2c1CCC2	92*	1	0	-2
CC(OC(=O)COc1ccccc1)C(=O)NC1CCCC1 (centres undefined)	-1	-1	1	-1
SMILES	ALR H2O2 inh	NPR2 activator	HDAC3 inhib	NPR1 activator
N#CCC(=O)Nc1ccc(C(=O)OCC(=O)N2CCCC2=O)cc1	99*	-1	2	4
CC(=O)c1ccccc1NC(=O)COC(=O)/C=C/c1cccs1	-8	4	-1	0
O=[N+]([O-])c1cc2c(cc1/C=N/n1c(-c3ccccc3)n[nH]c1=S)OCO2	87*	0	-10	1
CCOC(=O)[C@]12CCCC3=C1N(CCC3)C(=O)[C@@H](CC(=O)NCc1ccc(C)o1)C2	x	3	x	1
CCN(CC)c1ccc(C2C3CCCCC3(O)CCN2CC(=O)N2CCCCC2)cc1 (centres undefined)	99*	5	5	-2
Cc1ccc(O)c(C2=NCCNC(C(F)(F)F)=C2)c1	91*	-6	4	3
O=C1CSC(c2ccccn2)N1c1ccc(C(F)(F)F)cc1 (centres undefined)	44	-3	-15	-6
Cc1oc(-c2ccc(F)cc2)nc1CN1CCCC(C(=O)N2CCOCC2)C1 (centres undefined)	x	2	x	2
CCC(NC(=O)NCc1ccccc1)(C(F)(F)F)C(F)(F)F	0	-3	-1	0
Cc1ccc(-c2nnn(CC(=O)N(CC3CCCO3)C(C(=O)NC(C)(C)C)c3ccc(F)cc3)n2)o1 (centres undefined)	99*	4	6	4
Cc1ccc(C(=O)n2nnc3ccccc32)cc1	15	x	97*	x
Cc1ccccc1NC(=S)N(Cc1cccnc1)Cc1ccccc1Cl	2	-5	-3	-7
COc1cnc(SCc2ccc(Cl)cc2)nc1Cl	98*	-10	-3	4
c1ccc(NCCCNc2ccccc2)cc1	98*	3	-3	1
Nc1c(C=C2C=CC(=O)C=C2)c(=O)nc2snc(SCc3ccccc3)n12	-1	-1	-6	0
Cc1cc(Br)cn2c(Cc3cccc(F)c3)c(-c3ccco3)nc12	x	30	x	37
C[C@@H]1CN([C@H](C)CO)S(=O)(=O)c2ccc(Br)cc2O[C@H]1CN(C)S(C)(=O)=O	x	-5	x	-6
O=C(Cc1ccc2c(c1)OCCO2)N1CCN(S(=O)(=O)c2cccc(C(F)(F)F)c2)CC1	90*	0	0	0
CCCCS(=O)(=O)N1CCCc2nc(-c3ccc(F)cc3)ccc21	x	-5	x	5
Cc1ccc(-n2nc3ccc(NC(=S)NC(=O)/C=C/c4ccco4)cc3n2)cc1	2	-2	4	5
CCc1ccc(CN(C)CCc2ccccn2)cc1	2	-8	5	-4
CCCCC(CCC(=O)O)(C(=O)OCC)c1csc(Nc2ccc(OCC)cc2)n1 (centres undefined)	72	-6	8	-2
COc1ccc(C(=O)Nc2c(N)nc(SCC(=O)Nc3ccc(NC(C)=O)cc3)[nH]c2=O)cc1	6	4	-1	-5
O=C(CN(CC1CCCO1)S(=O)(=O)c1ccc(S(=O)(=O)NC2CC2)cc1)Nc1ccccc1 (centres undefined)	-13	6	-5	5
O=C(CSC1=NC(=O)C(c2ccccc2)C(=O)N1)Nc1ccccc1[N+](=O)[O-] (centres undefined)	95*	-4	-6	0
COc1cc(/C=C2/C(=O)ON=C2c2ccccc2)ccc1O	95*	5	1	20
S=c1[nH]nc(CSCc2ccccc2Cl)n1-c1ccccc1	94*	6	2	2
CCCCc1cc(=O)oc2c(CN(C)C)c(O)ccc12	94*	-1	-226	-1
O=C(Nc1ccccc1)Nc1ccc(O)c2ccccc12	87*	x	-2	x
